BAZ2B block: inhibitors of human BAZ2B bromodomain. Q9UIF8. AlphaScreen BAZ2B-H3K14Ac peptide displacement. Potency, µM (titrated, usually from 114 µM), hits mostly inhibitors. actives 4.4% (n = 360,000); further: nearly all actives have a fitted effect of over 60% in size
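AlphaScreen displacement of biotin-H3(5-23)K14Ac peptide (50 nM final) from BAZ2B (50 nM final) in PBS pH 7.4, 0.01% Tween-20; complex preformed 30 min RT, then compounds (top 110 uM) 30 min RT, beads 20 min dark.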
Sfp inh: Sfp phosphopantetheinyl transferase inhibition; Potency, µM, most hits filed as inhibitors; AID 1490; Biochemical Sfp PPTase activity, qHTS; Q9F4F7; actives 3.5% (n = 310,000);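 further: the enzyme is Sfp with the accession as filed and its product quenches rhodamine fluorescence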
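Step 1, compound plus 15 nM Sfp-PPTase, 15 min, room temperature. Step 2, add rhodamine-CoA (5 uM) and BHQ-2-YbbR (12.5 uM). Step 3, read 525/598 nm fluorescence at 0 and 30 min.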
HP1b binding inh: inhibitors of HP1-beta chromodomain binding to methylated histone tails | AlphaScreen HP1-beta / biotin-H3K9me3 peptide binding | Potency, µM (top dose mostly 114 µM), actives largely listed as inhibitors | actives 0.56% (n = 390,000) | AID 540317; further: nearly all actives have a fitted effect of over 70% in size
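Compound inhibition of the preformed complex between 50 nM HP1-beta and 50 nM biotinylated H3K9me3 peptide was read by AlphaScreen. Buffer was PBS pH 7.4 with 0.01% Tween-20. Incubations ran 30 min at room temperature, with 10 ug/mL donor/acceptor beads.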
G9a block: G9a (human) methyltransferase inhibition; G9a H3K9 monomethylation, AlphaScreen, 2 h; actives 8.8% (n = 350,000); Q96KQ7; AID 504332; Potency, µM (series often up to 102 µM), most hits filed as inhibitors; further: nearly all actives have a fitted effect of over 75% in size
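Using a bead-based AlphaScreen, monomethylated H3K9 product from 2 h room-temperature reactions (G9a 20 nM, peptide 500 nM, SAM 20 uM) was detected with 0.5 ug/mL rabbit anti-H3K9me1 antibody.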
JMJD2A Tudor: JMJD2A Tudor domain (human) inhibition; O75164; AlphaScreen JMJD2A-Tudor / H3K4me3 peptide binding; Potency, µM (doses to about 114 µM), hits mostly inhibitors; actives 4.4% (n = 390,000); further: nearly all actives have a fitted effect of over 50% in size
Target sequence (O75164 whole entry, looked up, the tested form may be a part): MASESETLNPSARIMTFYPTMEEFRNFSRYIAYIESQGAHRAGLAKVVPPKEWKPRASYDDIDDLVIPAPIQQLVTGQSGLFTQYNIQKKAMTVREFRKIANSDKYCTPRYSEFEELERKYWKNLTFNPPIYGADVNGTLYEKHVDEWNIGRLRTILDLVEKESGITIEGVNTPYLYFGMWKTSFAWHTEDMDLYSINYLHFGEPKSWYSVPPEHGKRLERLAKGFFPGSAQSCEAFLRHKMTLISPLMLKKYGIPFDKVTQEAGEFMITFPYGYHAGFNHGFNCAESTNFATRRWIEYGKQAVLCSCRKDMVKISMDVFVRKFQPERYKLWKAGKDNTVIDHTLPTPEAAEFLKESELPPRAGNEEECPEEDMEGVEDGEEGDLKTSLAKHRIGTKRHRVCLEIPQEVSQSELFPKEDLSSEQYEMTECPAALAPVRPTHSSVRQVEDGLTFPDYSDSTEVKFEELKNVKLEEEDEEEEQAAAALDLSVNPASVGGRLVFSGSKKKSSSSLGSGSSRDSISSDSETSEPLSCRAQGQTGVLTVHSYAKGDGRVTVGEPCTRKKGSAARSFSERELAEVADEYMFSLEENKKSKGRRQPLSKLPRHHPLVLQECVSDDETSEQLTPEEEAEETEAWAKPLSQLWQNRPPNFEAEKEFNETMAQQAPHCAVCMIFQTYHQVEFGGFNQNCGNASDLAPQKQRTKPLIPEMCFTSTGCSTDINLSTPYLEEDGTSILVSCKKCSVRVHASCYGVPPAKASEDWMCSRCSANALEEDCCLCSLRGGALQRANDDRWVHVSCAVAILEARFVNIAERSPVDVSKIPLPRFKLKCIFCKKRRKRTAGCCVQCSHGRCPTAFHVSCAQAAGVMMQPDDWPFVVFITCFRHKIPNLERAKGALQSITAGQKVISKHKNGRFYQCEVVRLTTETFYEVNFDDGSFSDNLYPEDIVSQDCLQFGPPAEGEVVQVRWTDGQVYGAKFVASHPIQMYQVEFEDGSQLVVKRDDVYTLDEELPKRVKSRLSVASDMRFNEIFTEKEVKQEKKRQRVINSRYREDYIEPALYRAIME
Large screens that a line does not name were inactive; ! = repeats disagree. Sampled rows, rich in hits. Any-hit rate of the full collection: about 12%. The call rests on the fitted dose curve; in most records, active means well fitted curve in the direction sought with a large enough effect; inconclusive means small, poorly fitted or top-dose-only effect, or another doubt; inactive means no such curve, though single readings can be large; an effect the other way counts as inactive or inconclusive.

CCOC(=O)c1ccccc1NC(=O)c1ccc2c(SCC(=O)O)c3c(nc2c1)CCCC3	BAZ2B block 50µM, G9a block inconclusive
CN(C1CCCCC1)S(=O)(=O)c1ccc(C(=O)Nc2sc3c(c2C(N)=O)CC(C)(C)NC3(C)C)cc1	JMJD2A Tudor inconclusive
COc1ccc(NC(=O)COC(=O)c2ccc(-n3cnnn3)cc2)c([N+](=O)[O-])c1	none (no result: Sfp inh)
Cc1cc(C)c(N)c(C(=O)O)c1	none
Nc1ccccc1SCc1ccccc1Cl	Sfp inh 20µM, G9a block inconclusive
c1ccc2oc(-c3csc(NCC4CCCO4)n3)cc2c1 (stereo not given)	BAZ2B block inconclusive, HP1b binding inh inconclusive, G9a block 39.8µM, JMJD2A Tudor inconclusive
CC(=O)N1CCN(S(=O)(=O)c2cccc(C(=O)NNC(=O)Cn3ccc(C(F)(F)F)n3)c2)CC1	none (no result: Sfp inh)
Clc1ccc2nc(-c3ccc(Br)s3)cn2c1	G9a block 50µM
O=C1OC(c2ccc3c(c2)OCO3)=N/C1=C\c1ccc(C(=O)O)cc1	G9a block 40µM
CC(C)[C@H](NC(=O)[C@H](Cc1ccccc1)n1c(=O)[nH]c2ccccc2c1=O)C(=O)N[C@@H](Cc1ccccc1)C(=O)O	none (no result: G9a block)
Nc1c(Nc2ccccc2)c2ccccc2oc1=O	BAZ2B block inconclusive, G9a block 50.1µM
COC(=O)CCC(=O)OC1(C)C(=O)C2=CN(Cc3ccc(OC)cc3)C(c3ccc(OC)cc3)=CC2=C(Br)C1=O (stereo not given)	HP1b binding inh inconclusive, JMJD2A Tudor 50µM (no result: BAZ2B block, G9a block)
CCC(C)[C@H](NC(=O)OC(C)(C)C)C(=O)N/N=C/C1=Cc2ccccc2OC1 (stereo not given in full)	G9a block inconclusive
CN(C(=O)c1cnc(N2CCN(c3ncccn3)CC2)c2ccccc12)c1ccc(Cl)cc1	Sfp inh 56.2µM
CN(Cc1ccccc1)Cc1ccccc1	none (no result: BAZ2B block, HP1b binding inh, JMJD2A Tudor)
COc1ccc(C2NC(=O)C(C#N)=C(S)N2c2ccccc2)cc1OC (stereo not given)	Sfp inh 20µM, G9a block 45µM
COc1ccc(NC(=O)c2cc(-c3ccccc3O)no2)cc1	G9a block 13µM, JMJD2A Tudor inconclusive (no result: Sfp inh)
C/C(=N\Nc1nncc2ccccc12)c1ccc(C(C)(C)C)cc1	BAZ2B block 56µM
Clc1ccc(OCc2nnc(SCCN3CCCCC3)n2Cc2ccco2)cc1	BAZ2B block 89µM, Sfp inh 25µM, G9a block inconclusive, JMJD2A Tudor inconclusive
COc1ccc(OCC(=O)Nc2nccs2)cc1	G9a block inconclusive
COc1cccc2cc(C(=O)Oc3ccccc3)c(=O)oc12	BAZ2B block inconclusive (no result: G9a block)
COc1ccccc1C1C(C(=O)c2cc3ccccc3o2)=C(O)C(=O)N1c1cc(C)on1 (stereo not given)	G9a block 50µM
COc1ccc(-c2ccc(OC)c([C@H]3[C@H]4C=CC[C@@H](C)[C@@H]4C(=O)N3Cc3ccccc3)c2)cc1OC	JMJD2A Tudor 40µM
C=CCn1c(NC(=O)c2ccccc2)nc2ccccc21	none (no result: G9a block)
CCOC(=O)Cc1csc(NC(=O)NC2(C(F)(F)F)Oc3cc(Cl)c(Cl)cc3O2)n1	BAZ2B block inconclusive, Sfp inh inconclusive, G9a block 13µM, JMJD2A Tudor inconclusive
COc1ccc2ccccc2c1CNC(C)CCc1ccccc1 (stereo not given)	JMJD2A Tudor 79µM (no result: G9a block)
O=C(O)CNCC1COc2ccccc2O1 (stereo not given)	BAZ2B block inconclusive, G9a block 17.8µM, JMJD2A Tudor 3.98µM
CN(C(=O)CSc1nc2ccccc2c(=O)n1-c1ccc(F)cc1)C1CCS(=O)(=O)C1 (stereo not given)	none (no result: Sfp inh)
Cc1c(NC(NC(=O)CC(C)C)C(Cl)(Cl)Cl)c(=O)n(-c2ccccc2)n1C (stereo not given)	none
COc1ccc(OC)c(NC(=O)CN2C(=O)c3ccccc3Sc3ccc(C(=O)N4CCCC4)cc32)c1	none (no result: Sfp inh)
Cc1cc(N2CCN(C)CC2)nc2ccc(NC(=O)Nc3ccc(F)cc3F)cc12	none (no result: Sfp inh)
CCOC(=O)C1=C(C)N=c2s/c(=C\c3cccc(OCC(=O)O)c3)c(=O)n2C1c1ccccc1 (stereo not given)	G9a block inconclusive, JMJD2A Tudor inconclusive
O=[N+]([O-])c1ccc(C=Nc2ccc(Cl)c([N+](=O)[O-])c2)s1	BAZ2B block inconclusive (no result: HP1b binding inh, JMJD2A Tudor)
O=C(Cn1cnc([N+](=O)[O-])n1)N/N=C/c1cc(Cl)ccc1O	BAZ2B block 28µM, JMJD2A Tudor 32µM
O=C(CCCNS(=O)(=O)c1cccs1)N1CCN(c2cccc(Cl)c2)CC1	none
CCN(CCNC(=O)C1CCN(Cc2nc(-c3cccc(Cl)c3)oc2C)CC1)c1ccccc1	BAZ2B block 40µM, Sfp inh inconclusive, HP1b binding inh inconclusive, G9a block inconclusive, JMJD2A Tudor 40µM
CCOC(=O)CSc1nnc(CSc2nc3sc4c(c3c(=O)[nH]2)CCC4)n1-c1ccccc1	none
O=c1c(Cl)c(Cl)cnn1-c1ccccc1	none
O=c1c2ccccc2nc2n1CCC2	BAZ2B block 14.1µM, Sfp inh inconclusive, JMJD2A Tudor 14.1µM
COc1ccc(/C(C)=N/NC(=O)c2nnn(-c3nonc3N)c2-c2ccccc2)cc1	BAZ2B block inconclusive, G9a block 50µM
C(=C\c1ccccc1)/CN1CCN(Cc2ccc3c(c2)OCO3)CC1	BAZ2B block 50.1µM, HP1b binding inh inconclusive, JMJD2A Tudor 1.26µM (no result: G9a block)
COc1cnc(-c2ccccn2)nc1NC(C)C	BAZ2B block 3.2µM, Sfp inh 7.1µM, G9a block 56µM, JMJD2A Tudor 22µM
COc1ccc(CCN(C)CCC(=O)Nc2cccc(C)c2)cc1OC	G9a block inconclusive
CC1(C)CC(N=C2C([N+](=O)[O-])=CC=C3C2=NC2(CCCCC2)N3O)CC(C)(C)N1	none (no result: G9a block)
c1ccc(CNc2nc(-c3cccnc3)cs2)cc1	BAZ2B block inconclusive, Sfp inh 35.5µM, G9a block 50.1µM, JMJD2A Tudor inconclusive
Cc1ccc2cc(CN(CC3CCCO3)C(=S)NCc3ccco3)c(=O)[nH]c2c1 (stereo not given)	Sfp inh 45µM, HP1b binding inh inconclusive, G9a block inconclusive
Cc1oc(-c2ccc(Cl)cc2)nc1CN1CCC(C(=O)NCCCN2CCOCC2)CC1	none
CC(O)(C#CCN1CCCCCC1)c1ccccc1 (stereo not given)	G9a block 50µM
Cc1ccc(-c2cc(C(F)F)nc(N3CCOCC3)n2)cc1	none (no result: HP1b binding inh)
CCCCC(=O)Nc1nc(C)c(-c2csc(Nc3cc(OC)ccc3OC)n2)s1	BAZ2B block inconclusive, HP1b binding inh inconclusive, G9a block inconclusive, JMJD2A Tudor inconclusive
Cn1c(=O)[nH]c2cc(Cl)cnc21	none
Cc1ccc(-c2nnn(CC(=O)N(CC(=O)NCc3ccccc3)c3cccc(C)c3C)n2)o1	BAZ2B block inconclusive, Sfp inh 25.1µM, G9a block 3.55µM
COc1cccc(-n2nnnc2SCC(=O)c2ccc(NC(C)=O)cc2)c1	none
CCOC(=O)C1CCN(Cc2ccc(F)cc2)CC1	HP1b binding inh inconclusive, G9a block inconclusive, JMJD2A Tudor 4µM
CC(=O)N1CCN(c2ccc(NC(=O)C(c3ccccc3)c3ccccc3)cc2)CC1	G9a block 50µM, JMJD2A Tudor inconclusive
CC(=O)Nc1cc(S(=O)(=O)Nc2cccc(C)c2)c(C)cc1C	none
COc1ccc2oc(C(=O)c3ccccc3)c(N)c2c1	none
O=C(CCN1C(=O)/C(=C\c2cccs2)SC1=S)Nc1ccc(C(=O)O)cc1	G9a block inconclusive, JMJD2A Tudor inconclusive
Cc1ccc(NC2=NCC(=O)N2Cc2ccc3c(c2)OCO3)cc1	G9a block 50µM

Compound activity from PubChem BioAssay.
